Assay outcomes deposited in PubChem BioAssay by National Center for Advancing Translational Sciences (NCATS).
Only some compounds are listed: those with a hit (about 14% of all), similar ones and a draw of the others.
HADH2 inhib: qHTS Assay for Inhibitors of HADH2 (Hydroxyacyl-Coenzyme A Dehydrogenase, Type II) | AID 886, 2007 | Potency, µM (series often up to 57.1 µM), without a hit: at the highest dose activity change, negative = inhibition, most hits filed as inhibitors | recombinant HADH2, NADH fluorescence, beta-hydroxybutyryl-CoA | hit rate 3.4% among 73,000; further: potency means the concentration at half of the fitted maximal effect; on the % scale 0 is the no-effect control and ±100 the full control effect; nearly all actives have a fitted effect of over 60% in size
Target sequence (Q99714 whole entry, looked up, one chain of several): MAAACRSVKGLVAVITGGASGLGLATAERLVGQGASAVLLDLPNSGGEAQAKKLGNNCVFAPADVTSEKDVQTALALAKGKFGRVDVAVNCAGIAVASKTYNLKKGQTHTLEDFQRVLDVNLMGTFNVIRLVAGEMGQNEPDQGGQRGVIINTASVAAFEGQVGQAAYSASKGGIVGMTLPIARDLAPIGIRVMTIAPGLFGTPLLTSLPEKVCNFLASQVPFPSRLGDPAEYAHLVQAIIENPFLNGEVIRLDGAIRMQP
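NADH fluorescence (ex 360/em 450 nm) read every 30 s for 4 min; activity taken as last-minus-first time point difference. Enzyme 20 nM, NAD+ 1 mM, beta-hydroxybutyryl-CoA 90 uM, pH 9.0 Tris buffer.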
AID923: qHTS Assay for Allosteric/Competitive Inhibitors of Caspase-1: Spectroscopic Profiling in AFC Spectral Region. compound fluorescence, AFC spectral region (405/520 nm). AID 923, 2007. Potency, µM (titrated, usually from 57.5 µM), for inactives: at the top dose fluorescence increase, usual class: activators. hit rate 1.1% among 75,000; further: potency means the concentration at half of the fitted maximal effect; 0% is about no effect
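Baseline compound fluorescence (AFC region, 405 nm ex/520 nm em) taken from the intercept of kinetic reads with 50 nM caspase-1 and 5 uM Ac-WEHD-AFC; normalized to an on-plate AFC standard curve; compounds titrated up to 57 uM.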
HSD17B inhib: qHTS Assay for Inhibitors of HSD17B4, hydroxysteroid (17-beta) dehydrogenase 4; 3-hydroxyacyl-CoA dehydrogenase type-2 (Homo sapiens), Q99714; recombinant HSD17B10, NADH fluorescence kinetic; Potency, µM (top dose mostly 57.1 µM), for inactives: at the top dose activity change, negative = inhibition, actives largely listed as inhibitors; hit rate 7.6% among 75,000; AID 893, 2007;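 further: the protocol describes HADH2 (HSD17B10) and not the HSD17B4 of the title; potency means the concentration at half of the fitted maximal effect; on the % scale 0 is the no-effect control and ±100 the full control effect; nearly all actives have a fitted effect of over 70% in size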
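Enzyme plus compound, 15 min room temperature; substrate mix added (NAD+ 1 mM, beta-hydroxybutyryl-CoA 90 uM final); plates read kinetically for NADH fluorescence. HADH2 was His-tagged, E. coli-derived, 20 nM.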
CRE Fsk mod: Cell signaling CRE-BLA (Fsk stim) | CHO CRE-bla reporter (cAMP response element driving beta-lactamase), forskolin EC10, beta-lactamase ratio | Potency, µM (top dose mostly 38.2 µM), inactives show at the top dose activity change, negative = inhibition, most hits filed as activators | hit rate 2.5% among 71,000 | AID 662, 2007; active means well fitted activation curve with a large enough effect in the signal ratio, with a control signal flat, not every such curve was filed as active; inconclusive means small, poorly fitted or top-dose-only effect, or effect the other way, or a change in a side signal; the % refers to the signal ratio; further: potency means the concentration at half of the fitted maximal effect; % of control where 0% means no effect
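qHTS titration format; CRE-bla CHO reporter; stimulus EC10 NKH 477, a water-soluble forskolin. Read: CCF4 460/530 nm ratio. Potency expressed as AC50 for activators or inhibitors.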
A350 fluor: qHTS Assay for Spectroscopic Profiling in A350 Spectral Region; Compound autofluorescence, 340/450 nm, Alexa 350 dye-equivalents; active compounds read high; max dye-equivalent concentration, M; hit rate 11% among 59,000; AID 590, 2007; in the data active means max dye-equivalent concentration above about 10 nM; inconclusive means mostly about 1.1 nM to 9.6 nM
4-MU autofl: qHTS Assay for Spectroscopic Profiling in 4-MU Spectral Region. compound autofluorescence, 340/450 nm, 4-MU equivalents; active compounds read high. max dye-equivalent concentration, M. hit rate 11% among 59,000. AID 589, 2007; in the data active means max dye-equivalent concentration above about 10 nM; inconclusive means mostly about 1.1 nM to 9.6 nM
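Compounds in 100 mM Tris, pH 8.0, sat 15 min at room temperature before fluorescence was read at 340 nm excitation/450 nm emission; a per-plate six-point 4-MU standard curve converted signals to dye-equivalent concentration at each compound concentration.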
An asterisk follows results filed as active; ! = not confirmed by another sample; [ ] = another dose, or the depositor's remark. Unless noted, the call rests on the fitted dose curve; in most records, active means well fitted curve in the direction sought with a large enough effect; inconclusive means small, poorly fitted or top-dose-only effect, or another doubt; inactive means no such curve, though single readings can be large; an effect the other way counts as inactive or inconclusive.

Results for CCCN1C(=O)c2ccccc2NC1c1ccc(OC)cc1O (configuration not stated) ?
HADH2 inhib: 41%; AID923: 5%; HSD17B inhib: 32µM*; CRE Fsk mod: 12%; A350 fluor: 8e-07M*; 4-MU autofl: 5.8e-07M*

How did O=C(Nc1ccc(Cl)cc1)c1ccc2c(c1)OCO2 do in these assays?
HADH2 inhib: 6%; AID923: 3%; HSD17B inhib: 1%; CRE Fsk mod: 9%; A350 fluor: 3.1e-08M*; 4-MU autofl: 2.6e-08M*

What do the screens show for `CCCn1c(C)nc2c(NC(C)CN(C)C)nc(C)nc21` (configuration not stated)?
HADH2 inhib: -2%; AID923: -1%; HSD17B inhib: 10%; CRE Fsk mod: 2%

Results for Cc1cc(C)n2nc(SCc3nc4ccccc4[nH]3)nc2n1 ?
HADH2 inhib: 5%; AID923: 2%; HSD17B inhib: 3%; CRE Fsk mod: 0.79µM*

How did Oc1cnc2ccccc2c1CN1CCOCC1 do in these assays?
HADH2 inhib: inconclusive; AID923: 4%; HSD17B inhib: 32µM*; CRE Fsk mod: -4%; A350 fluor: 2.2e-07M*; 4-MU autofl: 2.3e-07M*

How did CCCn1c(-c2ccc(F)cc2)nc2c(NCCN(C(C)C)C(C)C)nc(C)nc21 do in these assays?
HADH2 inhib: 13%; AID923: -1%; HSD17B inhib: 20µM*; CRE Fsk mod: 8%

Results for COC(=O)C1=C(C)NC(C)=C(C(=O)OC)C1c1ccc(N(C)C)cc1 ?
HADH2 inhib: 4%; AID923: -1%; HSD17B inhib: -2%; CRE Fsk mod: inconclusive; A350 fluor: 1.2e-08M*; 4-MU autofl: inconclusive

How did CCN(CC)CCCNc1oc(-c2ccc(OC)c(OC)c2)nc1C#N do in these assays?
HADH2 inhib: 20µM*; AID923: -1%; HSD17B inhib: 32µM*; CRE Fsk mod: 14%; A350 fluor: 1.6e-08M*; 4-MU autofl: 1.3e-08M*

How did CCOC(=O)c1[nH]c2ccc(OC)cc2c1NC(=O)CCN1CCC(C)CC1 do in these assays?
A350 fluor: 4.7e-08M*; 4-MU autofl: 4e-08M*

What do the screens show for `Cc1cc(=O)n2c(-c3ccccc3C)n[nH]c2n1`?
HADH2 inhib: -15%; AID923: -1%; HSD17B inhib: -14%; CRE Fsk mod: -5%; A350 fluor: 1.5e-07M*; 4-MU autofl: 1.2e-07M*

How did COC(=O)c1[nH]c2cc(C)ccc2c1NC(=O)CN1CCc2cc(OC)c(OC)cc2C1 do in these assays?
HADH2 inhib: 4%; AID923: -1%; HSD17B inhib: inconclusive; CRE Fsk mod: 2µM*; A350 fluor: inactive; 4-MU autofl: inactive

What do the screens show for `CSC1=C(C#N)C(c2ccc(C)cc2)C2=C(CCCC2=O)N1` (configuration not stated)?
HADH2 inhib: 3%; AID923: 3%; HSD17B inhib: 6%; CRE Fsk mod: -10%; A350 fluor: 3.4e-08M*; 4-MU autofl: 2.9e-08M*

Results for CCC1CCCCN1c1nc(-c2ccncc2)nc2ccccc12 (configuration not stated) ?
A350 fluor: inactive; 4-MU autofl: inactive

How did Cc1ccc(CSC2=Nc3ccccc3C3=NC(CC(=O)NCc4ccco4)C(=O)N23)cc1 (configuration not stated) do in these assays?
HADH2 inhib: inconclusive; AID923: 3%; HSD17B inhib: 32µM*; CRE Fsk mod: inconclusive; A350 fluor: 2.9e-08M*; 4-MU autofl: 2.9e-08M*

Results for O=C(Nc1nc2ccc(Cl)cc2s1)c1ccc(Br)o1 ?
HADH2 inhib: -6%[11.4 µM]; AID923: 2%; HSD17B inhib: inconclusive; CRE Fsk mod: inconclusive

What do the screens show for `C=CCNC(=O)C1CCN(S(=O)(=O)c2ccc(Br)cc2)CC1`?
HADH2 inhib: 1%; AID923: -1%; HSD17B inhib: 0%; CRE Fsk mod: -1%

Results for Cc1ccccc1-c1cc(-c2ccccc2O)n[nH]1 ?
HADH2 inhib: -10%; AID923: 0%; HSD17B inhib: -22%; CRE Fsk mod: 1%; A350 fluor: inactive; 4-MU autofl: inactive

What do the screens show for `CCCn1c(-c2ccc(F)cc2)nc2c(NC(C)CN(C)C)nc(C)nc21` (configuration not stated)?
HADH2 inhib: 3%; AID923: -2%; HSD17B inhib: 32µM*; CRE Fsk mod: 2%

Results for N#CC1(c2c(O)nc3n(c2=O)CCCS3)CCCCC1 ?
HADH2 inhib: -13%; AID923: 1%; HSD17B inhib: -25%; CRE Fsk mod: inconclusive; A350 fluor: inconclusive; 4-MU autofl: inactive

How did CCCn1c(C)nc2c(N3CCOCC3)nc(C)nc21 do in these assays?
HADH2 inhib: 16%; AID923: 2%; HSD17B inhib: -6%; CRE Fsk mod: 10µM*

Results for C[C@@H](C(=O)O)c1cccc(C(=O)c2ccccc2)c1 ?
HADH2 inhib: -2%[25.6 µM]; AID923: 0%[25.7 µM]; HSD17B inhib: 3%[25.6 µM]; CRE Fsk mod: -7%[17.1 µM]; A350 fluor: 1.9e-08M*!; 4-MU autofl: 1.4e-08M*!

Results for CCCNc1nc2c(c(=O)[nH]c(=O)n2C)n1CCc1ccccc1 ?
HADH2 inhib: 1%; AID923: -1%; HSD17B inhib: 12%; CRE Fsk mod: inconclusive

What do the screens show for `CCCOc1ccc2nc(NC(=O)OC)[nH]c2c1`?
AID923: 0%; HSD17B inhib: -4%; A350 fluor: inactive; 4-MU autofl: inactive

What do the screens show for `Nc1nc(N2C(=O)C3CC=CCC3C2=O)nn1-c1ccccc1` (configuration not stated)?
HADH2 inhib: 14%; AID923: -1%; HSD17B inhib: 1%; CRE Fsk mod: 4%; A350 fluor: 7.3e-08M*; 4-MU autofl: 5.6e-08M*

How did COc1c(N2CCNC(C)C2)c(F)cc2c(=O)c(C(=O)O)cn(C3CC3)c12 (configuration not stated) do in these assays?
HADH2 inhib: 26%; AID923: 2%; HSD17B inhib: 32µM*; CRE Fsk mod: 2%; A350 fluor: 8.8e-08M*; 4-MU autofl: 6.8e-08M*

What do the screens show for `CCc1c(C)nc2[nH]nc(-c3ccccc3C)n2c1=O`?
HADH2 inhib: 5%; AID923: 0%; HSD17B inhib: 32µM*; CRE Fsk mod: 3%; A350 fluor: inactive; 4-MU autofl: inactive

What do the screens show for `COC(=O)c1ccccc1NC(=O)C1CCCN(S(C)(=O)=O)C1` (configuration not stated)?
HADH2 inhib: 1%; AID923: 1%; HSD17B inhib: -22%; CRE Fsk mod: inconclusive; A350 fluor: inactive; 4-MU autofl: inactive
